Source: PubChem BioAssay AID1159580 (chemical genetic matrix, 2015)
The whole screen tested about 5,500 compounds, of which about 2,000 (36%) were called active. Another 18% or so got no clear call; they are omitted. No stated cut-off is given here; in the data, active means normalized growth mostly below about 0.91 (no sharp cut-off); inconclusive means no clear call, values can overlap the other calls; inactive means mostly above about 0.92. This is one part of the list.

Assay: chemical genetic growth profiling, strain panel (AID 1159580);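 further: tested at 20 µM; growth read once vehicle control cultures reached saturation at 30 °C; 1 = growth at the plate median or of vehicle wells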
Conditions: S. cerevisiae deletion strains, growth OD

Measured: normalized growth

CCc1oc2ccccc2c1C(=O)c1cc(Br)c(O)c(Br)c1
active: locus YHR030C, strain SLT2, stronger effect = lower value 0.0985 | locus YHR079C, strain IRE1, stronger effect = lower value 0.111 | locus YJL095W, strain BCK1, stronger effect = lower value 0.101 | locus YJR066W, strain TOR1, stronger effect = lower value 0.00147 | locus YLR113W, strain HOG1, stronger effect = lower value 0.124 | locus YNL183C, strain NPR1, stronger effect = lower value 0.06 | locus YOR231W, strain MKK1, stronger effect = lower value 0.105 | locus YPL256C, strain CLN2, stronger effect = lower value 0.13
